From paper PMC4552634, “A New Set of Chemical Starting Points with Plasmodium falciparum Transmission-Blocking Potential for Antimalarial Drug Discovery” (PLoS ONE, 2015)
About 3,200 (25%) of roughly 13,000 compounds showed an effect of 50% or more. This is one part of the list.

What follows are compounds tested on P. falciparum stage V gametocytes. Settings: 48 h, 5 µM; inhibitor.
Design: BacTiter-Glo ATP luminescence viability of purified stage V gametocytes in 384-well plates, per cent inhibition versus DMSO

Compound | % Inhibition [%]
Cc1cccc2[nH]c(-c3cccc(-c4ccc(NC(=O)c5cccnc5)cc4)c3)nc12 [TCMDC-136929] | -10.6
CCOC(=O)C1=C(C)NC2=C(C(=O)C(C(=O)OC)C(C)C2)C1c1cc(Br)c(OCC)c(OC)c1 (stereo not drawn) [TCMDC-125139] | 94.17
COc1cc2c(cc1OCCN1CCC(N3CCCCC3)CC1)N(C(=O)/C=C/c1ccccc1Cl)CC2 [TCMDC-140770] | 68.26
CN1CCCN(c2ccnc3cc4c(cc23)N(C(=O)c2ccc(Cl)cc2)CC4)CC1 [TCMDC-140240] | 94.93
c1ccc(Oc2ccc(Nc3ccnc4cc(-c5ccc(CN6CCOCC6)o5)ccc34)cc2)nc1 [TCMDC-138424] | 11.61
Cc1ccc2nc(Nc3ccc(Nc4nc5ccc(C)cc5[nH]4)c(C)c3)[nH]c2c1 [TCMDC-131952] | -70.19
Cc1ccc(-n2c(Cc3cccc4ccccc34)nnc2SCCC#N)c(C)c1 [TCMDC-123560] | -0.8399
CC(=O)N(Cc1cccc(-c2cccc(CNCCc3ccccc3)c2)c1)C1CCN(Cc2ccccc2)CC1 [TCMDC-140527] | 98.23
COc1cc2nc(N3CCC(CNCc4ccc(-c5ccc(C(F)(F)F)cc5)cc4)CC3)nc(N)c2cc1OC [TCMDC-138757] | 94.11
COCCNCc1ccc(-c2cccc(CN(C(=O)CCC3CCCC3)C3CCN(Cc4ccccc4)CC3)c2)cc1 [TCMDC-140552] | 102.7
Cc1cccc(-n2c(Nc3ccc(C)c(Cl)c3)nc3ccc(S(=O)(=O)NC(C)C(C)C)cc32)c1 (stereo not drawn) [TCMDC-136234] | -15.02
Cc1cc(-c2ccc(CNCCc3cccs3)cc2)ccc1S(=O)(=O)NCc1ccccc1 [TCMDC-132473] | 18.33
CCc1c(CCNCCCCCCNCc2ccc3c(c2CC)OCO3)ccc(OC)c1OC [TCMDC-132068] | 92.52
N#Cc1ccc(N(CCOc2ccc(Cl)c(F)c2)Cc2ccccc2C(F)(F)F)cc1C(F)(F)F [TCMDC-132797] | -6.991
CCc1ccc(NC(=O)c2ccc(CN3CCCN(Cc4cccc(Cl)c4)CC3)cc2)cc1 [TCMDC-136438] | -4.503
CN(C)c1ccc(NC(=O)Nc2ccnc3ccccc23)cc1Br [TCMDC-139316] | -21.1
Cc1nc(C)n(CC(=O)Nc2cccc(-c3cccc(-c4nc5ccc(C(F)(F)F)cc5[nH]4)c3)c2)n1 [TCMDC-137134] | -7.323
COCCOc1cc(C)c(C2CCN(CCCCNC(=O)c3ccc(NC(=O)c4ccc(Cl)cc4)cc3)CC2)cc1C [TCMDC-138344] | 7.769
CC(=O)Nc1ccc(CN2CCC(NC(=O)c3ccc(-c4ccc(N(C)C)cc4)s3)CC2)cc1 [TCMDC-134336] | 72.62
O=C(NCCCCCN1CCC(c2c[nH]c3ccccc23)C1)Nc1ccc(Cl)c(Cl)c1 (stereo not drawn) [TCMDC-139169] | -42.12

Compound | % Inhibition [%]
COC(=O)Cn1c2ccccc2c2c(N)c(C(=O)OC)c(C)nc21 [TCMDC-131562] | 7.659
CCC(C)NC(=O)Nc1ccc(-c2cccc(-c3nc4ccccc4[nH]3)c2)cc1 (stereo not drawn) [TCMDC-133241] | 3.681
COc1ccc2nc(N)nc(C)c2c1 [TCMDC-123907] | 15.32
CCN(CC)CCCN(CCCN(CC)CC)c1cc(C)nc(Nc2ccc(Cl)cc2)n1 [TCMDC-137489] | 39.75
O=C(Cc1ccc(Cl)cc1)NC1CCN(c2ccnc3cc(Cl)ccc23)C1 (stereo not drawn) [TCMDC-133399] | -11.42
Cc1cc(N(C)CCCN2CCCCC2)nc(Nc2ccc(Cl)cc2)n1 [TCMDC-137485] | 86.59
O=C(Nc1cccc(-c2cc(-c3c(Cl)cccc3Cl)no2)c1)c1cncc(-c2cccs2)c1 [TCMDC-136736] | -10.57
NC(=O)Nc1ccc2c(Nc3ccc(OCc4ccccc4)cc3)ncnc2c1 [TCMDC-131937] | 13.28
COc1ccc(CNCc2ccc(-c3ccc(-c4nc5ccccc5[nH]4)cc3)cc2)cc1.O=C(O)C(F)(F)F [TCMDC-132730] | 80.88
Cc1ccccc1Cc1cccc(/N=C(\N)Nc2ccc(Cl)cc2)n1 [TCMDC-138942] | 89.67
COCCn1c(Sc2ncnc3sccc23)nc2ccccc21 [TCMDC-125258] | 10.99
COc1ccc2nccc(N3CCC(CCNCc4ccc5c(n4)NC(=O)CS5)CC3)c2c1.Cl [TCMDC-141905] | -14.76
COc1ccc(Nc2nccc(N3CCC(NC(=O)Nc4cccc(OC)c4)C3)n2)cc1 (stereo not drawn) [TCMDC-133616] | -47.96
Cc1[nH]c(C)c(-c2ccc(CCc3ccc(F)cc3F)cc2)c(=O)c1Cl [TCMDC-135462] | 72.17
CN(C)c1ccc2nc(N)nc(N)c2c1Cl [TCMDC-137862] | -17.95
CC1(C)N=C(N)N=C(N)N1OCCCc1ccc(Cl)cc1Cl [TCMDC-131692] | 4.93
O=c1cc(-c2ccc3ccccc3c2)[nH]c2ccccc12 [TCMDC-138937] | 4.967
O=C(Nc1ccc(CC(=O)N2CCc3cc(Cl)c(N4CCN(C/C=C/c5ccccc5)CC4)cc32)cc1)Nc1cccc([N+](=O)[O-])c1 [TCMDC-139475] | 6.892
O=C(N[C@@H](CC1CCCCC1)C(=O)NC1CCCCC1)c1ccc(O)c(-c2cccc(C(F)(F)F)c2)c1 [TCMDC-140810] | 6.892
